The list is not random: actives were taken first. Their share in the collection is about 3%.
MITF TRPM1 HTS – increases MITF-driven TRPM1 promoter luciferase signal | hit rate 0.75% among 300,000 | SK-MEL-5 TRPM1-promoter luciferase, 24 h; % of positive control, neutral wells = 0 | activation, % at 12.5 µM;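 active means mean activation of at least 80% with every replicate also reaching 80%; inconclusive means mean reaches 80% but some replicate falls short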;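 further: 0% = neutral control wells and 100% = parthenolide positive control wells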
Vif imaging – blocks HIV Vif function. AID 602346. HEK293T cells, Vif self-association by quenched fluorescence, imaging, 24 h. hit rate 0.35% among 340,000. inhibition, % at 7.49 µM; in the data active means inhibition above about 50%, passing the limit was not always enough; inconclusive means no clear call, values can overlap the other calls; inactive means below about 31%
N-glyco inh – blocks N-linked glycosylation in D54 reporter cells; hit rate 0.23% among 360,000; reporter increase, % at 12.5 µM; D54 ERlucT glycosylation luciferase reporter, 24 h; percent of 100 nM tunicamycin response; AID 588692;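 active means mean luciferase reporter signal, scaled so untreated is 0 and the glycosylation-blocking control 100, at or above a set limit in every replicate; inconclusive means mean reaches the limit but not every replicate does; inactive means mean below the limit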;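 further: luciferase carries N-glycosylation sites so blocking glycosylation raises the light; 0% = median of neutral control wells and 100% = median of 100 nM tunicamycin wells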
PfHsp90 set2 – inhibits growth of yeast expressing Plasmodium falciparum Hsp90; inhibition, % at 9.4 µM; hit rate 0.32% among 310,000; S. cerevisiae expressing PfHsp90, BacTiter-Glo ATP, 48 h; yeast lacking PDR1 and PDR3 efflux regulators;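 active means every replicate shows inhibition above about 80%, whatever the replicate mean, limit read from the data; inconclusive means mean inhibition reaches the set limit but some replicate falls short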;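 further: 0% = DMSO neutral controls and 100% = 20 µM radicicol positive controls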
esBAF inh – blocks esBAF chromatin remodeling in mouse ES cells. Bmi1-luciferase knock-in reporter, 24 h; 100% = twice the neutral-well signal. reporter increase, % at 12.5 µM. hit rate 2% among 350,000. AID 602393; in the data active means activation above about 40%; inconclusive means no clear call, values can overlap the other calls;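 further: 0% = median of the plate's neutral control wells and 100% = double that signal; a rise in the Bmi1 reporter signal indicates esBAF inhibition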
Wnt act – Wnt/beta-catenin pathway activation. Wnt/beta-catenin reporter cell assay, activator, plate reader. hit rate 1.2% among 300,000. AID 743398. activation, % at 9.35 µM; in the data active means activation above about 30%, passing the limit was not always enough; inconclusive means no clear call, values can overlap the other calls;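 further: 0% = neutral control wells and 100% = positive control wells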
* = called active by the depositor; u = inconclusive; x = no result shown.

SMILES	MITF TRPM1 HTS	Vif imaging	N-glyco inh	PfHsp90 set2	esBAF inh	Wnt act
Cc1ccc(C(C)NC(=O)COC(=O)C2=COCCO2)cc1C (stereo not drawn)	-5	-3	2	11	-3	-3
N/C(=N\OC(=O)c1cccs1)c1cccc(Br)c1	70	-8	-2	-25	22	44*
CCOC(=O)[C@H]1[C@H]2COc3ccc(OC)cc3[C@@H]2N2C(=O)c3cc(OC)c(OC)cc3NC(=O)[C@@]12C	2	-7	31*	3	-5	4
Cn1c(N)c(C(=O)Nc2cccc(Cl)c2)c(=O)n(C)c1=O	x	-7	4	4	u	9
Cc1ccc(-n2nnc(-c3cc4ccccc4nc3Cl)n2)cc1	x	-3	-3	-5	45*	1
Cc1cccc(OCCn2nnc3ccccc32)c1C	x	-9	1	14	36	1
COc1ccc(CCNc2cc(C)nc3c(-c4ccccc4)cnn23)cc1OC	8	1	-15	-28	x	14
CO[C@H]1CN(C)C(=O)c2cc(NS(=O)(=O)CC(F)(F)F)ccc2OC[C@H](C)N(CC2CCCCC2)C[C@H]1C	x	x	x	x	-1	x
O=C(Nc1nc(-c2cccs2)cs1)c1ccco1	u	-3	4	-1	x	9
CCC1Oc2ccccc2C(=O)N(CC(=O)c2ccc3c(c2)OCCO3)C1=O (stereo not drawn)	52	-2	0	11	69*	-4
Cc1ccc2cc(CCNC(=O)c3cccs3)c(=O)[nH]c2c1	58	14	-1	-5	54*	30
Cc1ccc(C(=O)N/C(=C/c2cccs2)C(=O)NCCc2c[nH]c3ccccc23)cc1	6	4	55*	-12	2	-2
O=C(Nc1nc2c(F)cc(F)cc2s1)C1CC1	x	0	0	-5	49*	15
CCCCC(=O)NC(c1ccco1)c1cc(Cl)c2cccnc2c1O (stereo not drawn)	-4	9	-6	105*	-10	-3
Cc1cc2nc(N3CCN(C(=O)c4ccco4)CC3)sc2cc1C	116*	-26	-3	x	69*	u
COc1ccccc1OCCNC(=O)c1ccc(Br)cc1	38	-7	-2	97*	56*	13
O=C(Nc1cc(Br)ccc1O)c1cc(-c2ccccc2)on1	43	12	2	7	26	13
Cc1cc(C)cc(NC(=O)Nc2ccc(N3CCCCC3)cc2)c1	x	-14	-1	10	x	39*
CN1CC(=O)N(C)c2ncn(Cc3ccccc3)c2C1=O	-8	4	0	3	x	x
CCN(CC)CCCNC(=O)CNC(=O)c1nn(-c2ccc(OC)c(OC)c2)c(=O)c2ccccc12	6	0	0	-21	-7	0
CN(C)c1nc(C=C(C#N)C#N)c(Cl)n1-c1ccc(F)cc1	-100	105*	10	15	x	-1
CCOC(=O)c1nn(-c2ccc3ccccc3c2)cc1O	133*	-2	-1	6	51*	u
NS(=O)(=O)c1ccc(NC(=O)c2ccc(OCC3CCCO3)cc2)cc1 (stereo not drawn)	15	1	0	-17	7	-1
CC(C)(C)NC(=O)C(c1ccncc1)N(C(=O)Cn1nnc(-c2ccc(F)cc2)n1)c1ccccc1F (stereo not drawn)	-15	60*	-5	12	x	x
CO[C@H]1CC[C@H]2CCOc3c(C#N)cccc3C(=O)N(C)[C@@H](C)C(=O)N(C)C[C@@H]1O2	x	x	x	x	-3	x
SMILES	MITF TRPM1 HTS	Vif imaging	N-glyco inh	PfHsp90 set2	esBAF inh	Wnt act
COCc1cc(Sc2ccc(Cl)cc2Cl)nc(-c2ccccc2)n1	x	23	1	0	-12	-2
Cc1ccc(NC(=O)C2CCC(CNc3c(N4CCC(C)CC4)c(=O)c3=O)CC2)cc1F (stereo not drawn)	4	9	-1	-7	x	-3
CCn1ncc(C(=O)Nc2cccc(Cl)c2)c1C	53	-6	1	x	53*	23
CC(C)COc1ccc(C(=O)Nc2ncn[nH]2)cc1	20	-11	0	16	45*	6
CCOc1ncccc1C(=O)Nc1cccc(-c2nc3cccnc3s2)c1	10	4	1	-6	x	29
O=C(NCC1CCCO1)c1ccc2[nH]c3c(c2c1)CCCC3 (stereo not drawn)	41	-4	5	x	45*	4
C=CCn1c(C)cc(C(=O)CSc2nnc(NCc3ccccc3)s2)c1C	-3	-7	4	111*	29	x
COc1cc(Cl)ccc1OCc1cc(C(=O)N2C[C@@H]3CCC[C@H]2C3)no1	58	-11	-2	-2	92*	38*
COc1ccc2c(c1)OC[C@H]1[C@H]2N2C(=O)c3cc(Br)ccc3NC(=O)[C@@]2(C)[C@H]1c1ccccc1	-25	-5	36*	102*	9	x
CCC(=O)n1nc(-c2ccc(OC)cc2)nc1SC	30	8	3	9	43*	x
Cc1ccc(-n2nnc3ccccc3c2=O)cc1C	86*	x	-2	8	8	x
CCCC(=O)c1ccc(N2CCN(C(=O)OCC)CC2)c(F)c1	6	-3	-1	-14	15	-4
Cc1sc2nc(-c3cccnc3)nc(Cl)c2c1-c1ccccc1	28	-13	-1	-41	58*	4
COc1ccccc1Nc1nc2ccccc2n1C	92*	7	0	6	65*	14
CC(C)NC(=O)c1cc2ccccc2o1	x	-7	-1	x	1	-2
O=C(CN1C(=O)C2CC=CCC2C1=O)OCC(=O)c1ccc(Cl)c([N+](=O)[O-])c1 (stereo not drawn)	-13	6	4	-24	-2	1
Cc1ccc(C(=O)Nc2ccc3c(c2)nc2n3CCSC2)cc1	x	-2	-12	0	5	33*
